# Compound activity from PubChem BioAssay.
# G9a block: G9a (human) methyltransferase inhibition. AID 504332. G9a H3K9 monomethylation, AlphaScreen, 2 h. 350,000 tested, 8.8% active. Potency, µM (top dose mostly 102 µM), for the others: at the highest dose activity, negative = inhibition, most hits filed as inhibitors; further: on the % scale 0 is the no-effect control and ±100 the full control effect; nearly all actives have a fitted effect of over 75% in size
#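 AlphaScreen detection with an anti-monomethyl H3K9 antibody quantified product after a 2 h room-temperature reaction containing 500 nM biotinylated H3K9 peptide, 20 µM SAM and 20 nM enzyme, which had been preincubated 15 min with compound.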
# JMJD2A Tudor inh: blocks the human JMJD2A Tudor domain; O75164; AlphaScreen JMJD2A-Tudor / H3K4me3 peptide binding; Potency, µM (titrated, usually from 114 µM), for inactives: at the top dose activity change, negative = inhibition, most hits filed as inhibitors; 390,000 tested, 4.4% active; AID 504339; further: on the % scale 0 is the no-effect control and ±100 the full control effect; nearly all actives have a fitted effect of over 50% in size
# Target sequence (O75164 whole entry, looked up, the tested form may be a part): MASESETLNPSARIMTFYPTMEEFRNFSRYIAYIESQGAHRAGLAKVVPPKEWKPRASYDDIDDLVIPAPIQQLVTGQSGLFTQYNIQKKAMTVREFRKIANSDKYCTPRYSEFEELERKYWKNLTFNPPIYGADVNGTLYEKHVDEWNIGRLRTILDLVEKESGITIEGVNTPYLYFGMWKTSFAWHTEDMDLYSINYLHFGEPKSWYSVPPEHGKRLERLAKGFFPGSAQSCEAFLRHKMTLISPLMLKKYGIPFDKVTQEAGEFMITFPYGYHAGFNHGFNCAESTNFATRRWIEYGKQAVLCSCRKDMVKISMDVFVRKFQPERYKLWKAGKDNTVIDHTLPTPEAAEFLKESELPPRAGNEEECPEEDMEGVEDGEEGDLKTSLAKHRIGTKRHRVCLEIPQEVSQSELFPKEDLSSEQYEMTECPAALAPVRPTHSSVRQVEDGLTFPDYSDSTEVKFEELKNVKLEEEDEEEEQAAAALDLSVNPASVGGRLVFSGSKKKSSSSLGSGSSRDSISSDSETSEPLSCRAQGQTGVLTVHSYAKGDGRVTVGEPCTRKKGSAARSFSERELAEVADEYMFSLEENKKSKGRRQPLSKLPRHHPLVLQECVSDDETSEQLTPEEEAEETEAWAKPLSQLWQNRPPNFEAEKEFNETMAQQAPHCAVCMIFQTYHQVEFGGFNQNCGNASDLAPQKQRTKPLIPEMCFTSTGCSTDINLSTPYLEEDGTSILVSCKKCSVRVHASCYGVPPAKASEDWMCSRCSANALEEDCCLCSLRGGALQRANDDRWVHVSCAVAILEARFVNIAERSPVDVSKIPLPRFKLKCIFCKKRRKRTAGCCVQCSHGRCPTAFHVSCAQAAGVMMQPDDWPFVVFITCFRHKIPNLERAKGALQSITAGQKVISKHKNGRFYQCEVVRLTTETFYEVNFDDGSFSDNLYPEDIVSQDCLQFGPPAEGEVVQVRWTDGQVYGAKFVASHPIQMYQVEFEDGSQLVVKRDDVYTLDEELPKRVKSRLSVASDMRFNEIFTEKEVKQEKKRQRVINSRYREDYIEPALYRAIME
# L3MBTL1 inh-1: L3MBTL1 (human) inhibition | AlphaScreen L3MBTL1–H3K9me1 peptide binding | Q9Y468 | 230,000 tested, 0.66% active | Potency, µM (doses to about 57.1 µM), for the others: top-dose activity, negative = inhibition, hits mostly inhibitors | AID 485360; further: on the % scale 0 is the no-effect control and ±100 the full control effect; nearly all actives have a fitted effect of over 60% in size
#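 Read-out is AlphaScreen signal from streptavidin donor and nickel chelate acceptor beads (10 ug/mL final each) bridging L3MBTL1 (50 nM) and biotinylated K9-monomethylated H3(1-15) peptide (75 nM), after 30 min compound exposure at room temperature.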
# HP1b chromo inh: HP1-beta chromodomain-methylated histone interaction inhibition. P83916. AlphaScreen HP1-beta / biotin-H3K9me3 peptide binding. 390,000 tested, 0.56% active. AID 540317. Potency, µM (doses to about 114 µM), for inactives: at the highest dose activity change, negative = inhibition, usual class: inhibitors; further: nearly all actives have a fitted effect of over 70% in size
#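 Compound inhibition of the preformed complex between 50 nM HP1-beta and 50 nM biotinylated H3K9me3 peptide was read by AlphaScreen. Buffer was PBS pH 7.4 with 0.01% Tween-20. Incubations ran 30 min at room temperature, with 10 ug/mL donor/acceptor beads.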
# BAZ2B block: inhibitors of human BAZ2B bromodomain; Q9UIF8; AlphaScreen BAZ2B-H3K14Ac peptide displacement; Potency, µM (highest dose often 114 µM), inactives show at the highest dose activity change, negative = inhibition, usual class: inhibitors; 360,000 tested, 4.4% active; further: on the % scale 0 is the no-effect control and ±100 the full control effect; nearly all actives have a fitted effect of over 60% in size
#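 AlphaScreen displacement: compounds (up to 110uM) incubated 30 min at room temperature with a preformed 50 nM BAZ2B/50 nM biotinylated H3K14Ac peptide complex in PBS pH 7.4 with Tween-20. Donor and acceptor beads at 10 ug/mL final added, 20 min light-protected before reading.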
# L3MBTL1 inh-2: blocks human L3MBTL1 methyl-lysine binding; L3MBTL1 methyl-lysine binding inhibition, biochemical qHTS; shares compounds with L3MBTL1 inh-1; Potency, µM, hits mostly inhibitors; 500 tested, 91% active; further: nearly all actives have a fitted effect of over 70% in size
# L3MBTL1 ctr: AlphaScreen signal inhibition, L3MBTL1 hit counter-screen; 500 tested, under 10 active; AlphaScreen counterscreen, signal inhibition; Potency, µM (highest dose often 57.1 µM), without a hit: at the highest dose activity change, negative = inhibition, most hits filed as inhibitors; shares compounds with L3MBTL1 inh-1; further: 0% is about no effect
# Numbers without * were called inactive; u = inconclusive; x = no result shown; [ ] = another dose, or the depositor's remark. Hits are enriched below; roughly 11% of the tested compounds scored in any of these assays. The call rests on the fitted dose curve; in most records, active means well fitted curve in the direction sought with a large enough effect; inconclusive means small, poorly fitted or top-dose-only effect, or another doubt; inactive means no such curve, though single readings can be large; an effect the other way counts as inactive or inconclusive. Potency means the concentration at half of the fitted maximal effect.
SMILES,G9a block,JMJD2A Tudor inh,L3MBTL1 inh-1,HP1b chromo inh,BAZ2B block,L3MBTL1 inh-2,L3MBTL1 ctr
CCOC(=O)c1c(C)[nH]c(C)c1S(=O)(=O)N(C)CC(=O)N1CCN(c2cccc(Cl)c2)CC1,-37.0%[59 µM],u,x,-18.3%,-23.9%,x,x
CCOc1ccc(S(=O)(=O)N(CC)CC)cc1NC(=O)CSCc1c(C)noc1C,-6.1%[0.501 µM],-7.9%,5.5%,16.1%,14.1%,x,x
CCNC(=O)COC(=O)c1cc(-c2ccco2)nc2ccccc12,39.8µM*,56.2µM*,25.1µM*,u,50.1µM*,4.23*,6.4%
COc1ccc(OC)c(-n2cnc3cc(C(=O)NCCc4ccccc4)ccc32)c1,u,-24.7%,x,-16.6%,u,x,x
O=C(CSc1nnc(COc2ccccc2Cl)o1)NC(=O)NCc1ccco1,50.1µM*,u,14.1µM*,u,39.8µM*,11.9*,-7.5%
CCOc1cc(/C=N/Nc2nc(Nc3ccccc3)nc(N3CCCCC3)n2)ccc1OCC(=O)O,u,u,-1.4%,5.9%,-37.7%,x,x
CCc1ccc(C2CC(=O)c3c([nH]c(C(=O)OCCOc4ccccc4)c3C)C2)cc1 (configuration not stated),-3.2%[59 µM],-10.3%,x,30.8%,-2.8%,x,x
COc1cc(C2c3c(oc4ccccc4c3=O)C(=O)N2c2nnc(C(C)C)s2)cc(OC)c1OC (configuration not stated),4.7%[59 µM],-13.4%,x,15.7%,-3.2%,x,x
CCOC(=O)c1c(-c2ccc(C)cc2)csc1NC(=O)c1ccc(C(C)(C)C)cc1,-11.3%[59 µM],-11.4%,x,25.4%,-8.7%,x,x
COc1ccccc1C(=O)Nc1cccc(C(=O)OCc2cc(=O)n3cc(C)sc3n2)c1,-2.4%[59 µM],-18.5%,x,-5.0%,-13.8%,x,x
O=C(O)/C=C\C(=O)Nc1ccc(N2CCN(c3ccc(Cl)c(Cl)c3)CC2)cc1,31.6µM*,39.8µM*,25.1µM*,u,31.6µM*,13.4*,u
Oc1c(CN2CCN(c3ccccn3)CC2)cc(Cl)c2cccnc12,u,31.6µM*,4.47µM*,-15.4%,14.1µM*,21.2*,-94.6%
COc1ccccc1CNc1ccnc(-c2cccc(NS(C)(=O)=O)c2)n1,-0.1%[0.501 µM],x,x,x,x,x,x
COc1cccc(CNC(=O)c2ccc3nc(-c4ccc(F)cc4)c(-c4ccc(F)cc4)nc3c2)c1,0.6%[59 µM],-23.9%,x,14.7%,-10.8%,x,x
COc1ccc(S(=O)(=O)NCCc2csc3nc(-c4ccc(Cl)cc4)nn23)cc1C,0.5%[59 µM],-1.6%,x,23.0%,u,x,x
O=C(CCCSc1ccccc1)Nc1nc(-c2ccco2)c(-c2ccco2)s1,u,39.8µM*,22.4µM*,28.2µM*,22.4µM*,23.8*,u
CCc1nc2sc3ccccc3c(=O)c2c(=O)n1Cc1ccco1,-18.6%[59 µM],56.2µM*,31.6µM*,-10.0%,u,16.8*,9.0%
CN(C)CCOc1cc(Cl)cc(Cl)c1,3.7%,1.7%,-1.2%,57.2%,1.2%,x,x
Cc1cc(N2CCN(C)CC2)nc2ccc(NC(=O)Nc3ccccc3Cl)cc12,u,-27.2%,x,4.2%,-11.2%[57.1 µM],x,x
Cc1ccccc1Nc1nnc(SCC(=O)NC(=O)NCc2ccco2)s1,35.5µM*,u,28.2µM*,-5.2%,-37.4%,9.47*,8.0%
O=C(Nc1cc2c(oc1=O)CCCC2=O)c1ccc(Cl)cc1,3.5%[12.7 µM],14.1µM*,15.8µM*,-65.5%,39.8µM*,3.77*,11.1%
COCCN(C(=O)COC(=O)Cc1coc2cc(C)ccc12)c1c(N)n(Cc2ccccc2)c(=O)[nH]c1=O,u,-25.5%,25.1µM*,6.6%,u,26.7*,1.2%
O=C(O)CCCN1C(=O)/C(=C\c2ccc(-c3nc4ccccc4s3)o2)SC1=S,x,-31.6%[11.4 µM],3.55µM*,17.8µM*,7.94µM*,4.23*,u
O=C(Nc1nc2ccc(F)cc2s1)C1CCN(S(=O)(=O)c2cc([N+](=O)[O-])ccc2Cl)CC1,22.4µM*,u,28.2µM*,-8.4%,u,6.7*,u
CN=CC1=C(O)c2ccccc2C1=O,1.5%[59 µM],-4.3%,-2.6%,18.2%,0.7%,x,x
SMILES,G9a block,JMJD2A Tudor inh,L3MBTL1 inh-1,HP1b chromo inh,BAZ2B block,L3MBTL1 inh-2,L3MBTL1 ctr
COc1cccc(C(=O)NCC(c2ccc(N(C)C)cc2)N2CCOCC2)c1OC (configuration not stated),-4.3%[59 µM],-20.9%,x,43.8%,1.4%,x,x
COC(=O)c1ccccc1NC(=O)c1noc2c1CCC2,44.7µM*,50.1µM*,28.2µM*,u,50.1µM*,9.47*,3.7%
O=C(Oc1c(CN2CCOCC2)cc(Cl)c2cccnc12)c1ccccc1Cl,2.6%,50.1µM*,14.1µM*,34.1%,11.2µM*,26.7*,-15.7%
Cc1c(C(=O)OCC2CCCO2)[nH]c2c1C(=O)CC(c1ccco1)C2 (configuration not stated),17.8µM*,u,14.1µM*,u,22.4µM*,5.97*,-1.8%
COCCN(C(=O)COC(=O)c1cc2c(s1)CCC2)c1c(N)n(Cc2ccccc2)c(=O)[nH]c1=O,10µM*,8.91µM*,2.51µM*,-94.5%,8.91µM*,0.844*,-2.3%
Cc1cc(=O)n(CC(=O)NC(C)c2ccccc2)c2c1c(C)nn2C (configuration not stated),0.0%[59 µM],u,x,u,u,x,x
Nc1nc(-c2ccccn2)nc(N)c1Cc1c(F)cccc1Cl,7.6%,79.4µM*,3.55µM*,33.7%,8.91µM*,10.6*,-22.1%
CC(=O)c1ccc(NC(=O)c2cn(C)c(=O)c3ccccc23)cc1,-2.3%[59 µM],-15.4%,x,12.6%,-1.6%,x,x
Cc1nnc(NC(=O)C2CCN(S(=O)(=O)c3ccc(F)c(Cl)c3)CC2)o1,-39.8%,3.55µM*,35.5µM*,34.3%,31.6µM*,u,-6.1%
COc1ccc(-n2c(SCC(=O)NCC3CCCO3)nc3c(c2=O)SC(C)C3)cc1 (configuration not stated),x,-8.1%,x,12.5%,-10.4%,x,x
Nn1c(SCCOc2ccc(Cl)cc2)nnc1-c1cccnc1,u,-26.3%,1.6%,3.2%,-4.1%,x,x
Cn1cnnc1SCC(=O)Nc1ncc([N+](=O)[O-])s1,x,28.2µM*,28.2µM*,u,x,1.68*,-0.1%
O=C(O)c1cc(-c2ccco2)nc2ccccc12,28.2µM*,25.1µM*,22.4µM*,44.7µM*,u,2.99*,-4.5%
O=C(NCc1cccs1)c1nn(-c2ccccc2F)nc1CO,-1.0%[59 µM],-17.3%,x,29.4%,-10.7%,x,x
